Source: PubChem BioAssay (NCI)
Compounds without any hit were thinned out: in the full panel of roughly 83,000, 20% have a hit.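 Plates (96-well) were seeded with cells, treated with compound at one concentration, and incubated for 48 hours before percent growth was determined.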 Unmarked numbers belong to inactive results. The source made the active and inactive calls. The calls were made as follows: active = growth percent below 10; inactive = the rest.

What follows are compounds tested on MDA-MB-468 breast (assay: NCI-60 one-dose screen, 48 h (100 = growth as untreated, 0 = no growth, -100 = all killed)). Conditions: 10 µM unless noted.
Compound `Oc1ccc(Br)cc1Sc1cc(Br)ccc1O` has a growth of 82.3%.
For `COc1ccc(NC(=O)CCCCCCNC(=O)C(O)(O)C(F)(F)F)cc1`, the growth was 31.8%.
Work on `COc1ccc(Br)c(C=O)c1` yielded a growth of 84.5%.
In the case of `CC(=O)Oc1ccccc1C(=O)Nc1cc(C(C)C)ccc1C`, the growth is reported as -5.42% (active).
With `COc1ccccc1C(=O)O/N=C(\N)Cc1cccc2ccccc12` the growth was 61.6%.
Compound `COc1ccc(N(C)c2nc(Cl)nc3ccn(C)c23)cc1` has a growth of 49.9%.
Compound `CC(CN(C)C)CN1c2ccccc2CCc2ccccc21` (stereo not given) has a growth of 41.7%.
`Cc1cccc(/C=N/Nc2cc(C)c3cccc(C)c3n2)n1` gave a growth of 88.7%.
With `O=S(=O)(Nc1ccsc1-c1nc(-c2ccccc2)no1)c1cc(Cl)cc(Cl)c1` the growth was 88.6%.
With `COc1ccc2[nH]cc(/C=C3/C(=O)Nc4ccc(Cl)cc43)c2c1` the growth was -10.9% (active).
With `O=[N+]([O-])c1ccc(N=Nc2cc(S(=O)(=O)O)c3cccc(S(=O)(=O)O)c3c2O)cc1` the growth was 118%.
`O=C(CN1CCOCC1)Nc1nc(-c2cc3ccccc3oc2=O)cs1` showed a growth of 107%.
`O=C1/C(=C/c2ccc(Cl)cc2)SC(=Nc2ccc(Cl)cc2)N1Cc1nc2ccccc2[nH]1` was tested, and the growth was 78.6%.
`CCN1C(=O)N(CC)C2C1NC(=S)N2/N=C/C=C/c1ccccc1` (stereo not given) was tested, and the growth was 3.7% (active).
`CCc1nnc(CNc2ccc(Cl)cc2)o1` gave a growth of 114%.
With `CCN1C(=O)N(CC)C2C1NN=c1s/c(=C\c3cccc(F)c3)c(=O)n12` (stereo not given) the growth was -21.8% (active).
For `CNC(=O)c1cc(Cn2nc(C)c(NC(=O)Nc3ccc(Cl)c(C(F)(F)F)c3)c2C)ccn1`, the growth was 97.5%.
In the case of `O=C(O)C(SC(C(=O)O)c1ccccc1)c1ccccc1` (stereo not given), the growth is reported as 106%.
`CC(=O)c1ccc(Nc2nccc(-c3ccc(Cl)cc3)n2)cc1` was tested, and the growth was 76.7%.
Work on `O=c1nc(-c2ccccc2)c2cc(-c3ccc(N4CCCC4)nc3)ccc2[nH]1` yielded a growth of 48.4%.
In the case of `COc1c2occc2c(OC)c2c(=O)c(-c3cc(-c4ccc(F)cc4)c(C#N)c(N)n3)c(C)oc12`, the growth is reported as 26.4%.
In the case of `COc1cc2oc(-c3cccc(C(=O)Nc4ccc(Cl)cc4)c3)cc(=O)c2c(O)c1OC`, the growth is reported as 43.7%.
With `CC[C@@H](CO)Nc1ccc2ncc(C#Cc3cncc(C(=O)Nc4ccc(CN5CCN(C)CC5)c(C(F)(F)F)c4)c3)n2n1` the growth was -68.4% (active).
In the case of `C=C1C(=O)O[C@H]2[C@H]1CC/C(Cn1cc(-c3ccsc3)nn1)=C\CC[C@@]1(C)O[C@@H]21`, the growth is reported as -56.8% (active).
With `COc1cc2nc(Nc3cccc(F)c3)nc(Nc3cc(C)[nH]n3)c2cc1OC` the growth was -76.6% [20 µM] (active).
